{"source": "PubChem BioAssay AID624297", "about": "(National Center for Advancing Translational Sciences (NCATS), 2012)", "note": "In all, about 340,000 compounds went through this assay and about 6,200 (1.8%) were called active. Roughly 10% stayed inconclusive and do not appear here. This is one part of a sample in which actives are shown more often than they occur. Calls follow the shape of the dose curve; as a rule, active = well fitted activation curve with a large enough effect; inconclusive = small, poorly fitted or top-dose-only effect; inactive = no such curve, though single readings can be large or run the other way.", "data": [{"assay": "A quantitative high throughput screen for small molecules that induce DNA re-replication in SW480 colon adenocarcinoma cells; also: nearly all actives have a fitted effect of over 55% in size; also: potency is read from the fitted curve at half-maximal effect; as to re-replication activation: % of control where 0% means no effect.", "conditions": "Hoechst DNA content imaging, 48 h; series mostly up to 46.1 µM; re-replication activation: at the top concentration", "excerpt": "H Molecular Libraries Probe Production Network [MLPCN] NIH Chemical Genomics Center [NCGC] MLPCN Grant: Fast Track K99 CA136555 Assay Provider: Melvin DePamphilis, NICHD, NIH Assay Overview Eukaryotic cells normally restrict genome duplication to once per cell division. When this process is aberrant, DNA re-replication occurs when cells reinitiate DNA replication before the first round of replication is complete. DNA re-replication induces the DNA damage response, arrests cell proliferation, and triggers apoptosis. The cell cycle components cyclin A, Cdt-1, Cdc6 and geminin are critical regulators of this process and their misregulation results in DNA re-replication in normal and cancer cells. To identify compounds that induce re-replication in normal cells, an image-based assay was used to measure DNA content of nuclei, as detected by the fluorescent DNA binding dye, Hoechst. Cell nuclei were imaged by a fluorescence scanning plate imager and compounds that induce DNA re-replication were identified by the increase of nuclei with elevated fluorescence intensity\nFor screening, 250 cells in 5 uL/well were dispensed into black clear 1536-well plates (Aurora) using a solenoid-based dispenser. Following transfer of 23 nL compound or DMSO vehicle by a pin tool, the plates were incubated 48 hr at 37 C and 5% CO2. After addition of 1 uL/well Hoescht stain, the plates were incubated 40 min at 37 C, 5% CO2 and total intensity of fluorescent objects (nuclei) were enumerated by an Acumen Explorer Ex3 (TTP LabTech) fluorescence scanning plate imager (405 nm excitation, 500-530 nm emission). Keywords: NIH Roadmap, MLPCN, MLI, MLSMR, qHTS, NCGC, DNA replication, cancer", "values": [{"molecule": "Cc1ccc(CCNC(=O)c2ccc3nc4ccccc4c(=O)n3c2)cc1", "re-replication activation": "0.89% (inactive)"}, {"molecule": "CCN(CC)S(=O)(=O)c1cc(C(=O)Nc2cc(S(=O)(=O)N3CCOCC3)ccc2N2CCCC2)ccc1F", "re-replication activation": "2.46% (inactive)"}, {"molecule": "Cc1ccc(/C=N/NC(=O)c2sccc2OCc2ccc(F)cc2)cc1", "Potency": "16.4 µM (active)"}, {"molecule": "O=C(Cc1cccc2ccccc12)NCCC1=CCCCC1", "re-replication activation": "0.0468% (inactive)"}, {"molecule": "Cc1ccc(Nc2c(O)nc[nH]c2=O)cc1C", "re-replication activation": "-13.6% (inactive)"}, {"molecule": "O=C(N[C@H]1C/C=C\\C(c2cccc(F)c2)N(Cc2ccccc2)C(=O)C1)OCC1c2ccccc2-c2ccccc21", "note": "(some centres not stated)", "re-replication activation": "2.59% (inactive)"}, {"molecule": "CC1(C)CC(=O)C(C2c3ccccc3S(=O)(=O)c3ccccc32)C(=O)C1", "Potency": "4.11 µM (active)"}, {"molecule": "CC1CC(C)CN(CC(=O)N2c3ccccc3CCc3ccccc32)C1", "note": "(configuration not stated)", "re-replication activation": "3.05% (inactive)"}, {"molecule": "COc1ccc(C(=O)CSc2nc(C)cc(C)n2)cc1[N+](=O)[O-]", "re-replication activation": "-11.1% (inactive)"}, {"molecule": "NS(=O)(=O)c1ccc(NC(=O)COC(=O)c2cc3ccccc3oc2=O)cc1", "re-replication activation": "1.13% (inactive)"}, {"molecule": "Cc1ccc(-n2c(O)c(C=Nc3ccc(S(=O)(=O)Nc4ncccn4)cc3)c3ccccc3c2=O)cc1C", "re-replication activation": "-2.11% (inactive)"}, {"molecule": "COc1ccccc1NC(=O)N(O)C1(C#N)CCCCC1", "Potency": "inactive"}, {"molecule": "OCC(O)C1OCOC(C(O)CO)C1O", "note": "(configuration not stated)", "re-replication activation": "0.851% (inactive)"}, {"molecule": "Cc1ccc(C(=O)Nc2ccn(C)n2)cc1", "Potency": "18.4 µM (active)"}, {"molecule": "OCC1(CCOc2ccccc2)CCN(Cc2cn[nH]c2-c2ccccc2)CC1", "re-replication activation": "-13.6% (inactive)"}, {"molecule": "O=C(O)C1C2C=CC(O2)C1C(=O)Nc1ccccn1", "note": "(configuration not stated)", "re-replication activation": "1.43% (inactive)"}, {"molecule": "O=C(COC(=O)CN1C(=O)C2CCCCC2C1=O)Nc1ccc(F)c(F)c1F", "note": "(configuration not stated)", "re-replication activation": "-20.3% (inactive)"}, {"molecule": "Cc1cc(NC(=O)CSc2nnc(-c3ccco3)n2N)no1", "re-replication activation": "-6.78% (inactive)"}, {"molecule": "N#Cc1c(N)n(CCOC(=O)c2ccc(Cl)cc2)c2nc3ccccc3nc12", "Potency": "20.6 µM (active)"}, {"molecule": "Cc1ccc(-n2[nH]c(C)c(/C=N/N3C(=O)c4cccc5cccc(c45)C3=O)c2=O)cc1", "Potency": "16.4 µM (active)"}, {"molecule": "C[C@]12CC[C@H](O)CC1=CCC1C2CC[C@@]2(C)C1CC[C@@H]2NC(=O)CCC(=O)O", "note": "(some centres not stated)", "re-replication activation": "1.14% (inactive)"}, {"molecule": "S=c1[nH]c(-c2cccs2)cn1-c1ccccc1", "re-replication activation": "-22.2% (inactive)"}, {"molecule": "CCOc1ccc(-n2c(O)c(/C=N/c3ccnn3Cc3ccncc3)c3ccccc3c2=O)cc1", "Potency": "20.6 µM (active)"}, {"molecule": "O=C(CN1CCN(S(=O)(=O)/C=C/c2ccccc2)CC1)NC(=O)NCc1ccco1", "re-replication activation": "2.96% (inactive)"}, {"molecule": "C/C(=N\\Nc1ccccc1)c1cccs1", "re-replication activation": "-8.99% (inactive)"}, {"molecule": "O=C1c2cccc3cc(Br)cc(c23)C(=O)N1Nc1ccccc1", "re-replication activation": "-1.37% [at 9.22 µM] (inactive)"}, {"molecule": "CCCC(=O)C1CCN(Cc2ccccc2)CC1", "re-replication activation": "-3.22% (inactive)"}, {"molecule": "COc1cccc(C2CC(c3cccs3)=NN2C(=O)CSC2=NCCS2)c1OC", "note": "(configuration not stated)", "re-replication activation": "20% (inactive)"}, {"molecule": "CN(CCc1ccccc1)C(=O)c1cccc(NC(=O)Cc2cccc(NC(=O)C3CCCN(C(=O)CCc4ccccc4)C3)c2)c1", "note": "(configuration not stated)", "re-replication activation": "0.811% (inactive)"}, {"molecule": "C=CCn1c(SCC(=O)c2c(N)n(C)c(=O)n(C)c2=O)nc2sc(CC)cc2c1=O", "re-replication activation": "-1.6% (inactive)"}, {"molecule": "Cc1cc(C(=O)Nc2ccccc2N2CCOCC2)c2ccccc2n1", "re-replication activation": "-21.9% (inactive)"}, {"molecule": "COc1ccccc1N1N=C(c2cccs2)CC1c1ccccc1", "note": "(configuration not stated)", "Potency": "2.59 µM (active)"}, {"molecule": "Cc1cc(C)nc(S/C=C/C(=O)c2ccccc2)n1", "Potency": "4.61 µM (active)"}, {"molecule": "CSc1ncnc2c1ncn2CC(=O)C1CCC2C3CCC4=CC(=O)CCC4(C)C3CCC12C", "note": "(configuration not stated)", "re-replication activation": "5.31% (inactive)"}, {"molecule": "C[C@H](CO)N1C[C@H](C)[C@@H](CN(C)Cc2ccc(-c3ccccc3)cc2)Oc2ccc(NC(=O)Cn3cnnn3)cc2C1=O", "re-replication activation": "-2.29% (inactive)"}, {"molecule": "O=C(N/N=C/c1ccccc1O)C1CCCC1", "Potency": "4.61 µM (active)"}, {"molecule": "COc1ccc(C(=O)COC(=O)c2c(C)noc2C)cc1Cl", "re-replication activation": "-8.23% (inactive)"}, {"molecule": "O=C(CC1NCCNC1=O)Nc1ccc(Oc2ccccc2)cc1", "note": "(configuration not stated)", "re-replication activation": "6.95% (inactive)"}, {"molecule": "O=C(CCCCCCCC(=O)N1CCCCC1)N1CCCCC1", "re-replication activation": "-6.64% (inactive)"}, {"molecule": "CCC(CO)Oc1cc(NC(=O)c2cccc(F)c2)c2ncn(C(C)C)c2c1", "note": "(configuration not stated)", "re-replication activation": "-12.5% (inactive)"}, {"molecule": "CC(NC(=O)COC(=O)c1ccc2ccccc2n1)c1ccccc1", "note": "(configuration not stated)", "re-replication activation": "-3.09% (inactive)"}, {"molecule": "COc1ccc(-c2nnc(SC(C)C(=O)NC3CC3)o2)cc1", "note": "(configuration not stated)", "re-replication activation": "-3.49% (inactive)"}, {"molecule": "CCOC(=O)C(C)n1cnc2c(nnn2-c2cccc(OC)c2)c1=O", "note": "(configuration not stated)", "re-replication activation": "-20% (inactive)"}, {"molecule": "COc1ccc(CNC(=O)C[C@H]2C[C@H](C(=O)N3CCOCC3)[C@@]3(CCC4CCCC4)c4[nH]c5ccc(Cl)cc5c4CCN3C2=O)cc1OC", "re-replication activation": "25.9% (inactive)"}, {"molecule": "COc1ccc(-c2ccc3c(c2)[C@@H]2C[C@H](N(C)S(=O)(=O)c4ccccc4)[C@H]([C@H](C)O)C(=O)N2CC3)cc1", "re-replication activation": "-8.75% (inactive)"}, {"molecule": "CCCCCCOc1ccc(OC(=O)c2cccnc2)cc1", "Potency": "8.2 µM (active)"}, {"molecule": "CN(c1ccccc1)S(=O)(=O)c1ccc(C(=O)N2CCN(c3ccccc3Cl)CC2)cc1", "re-replication activation": "1.06% (inactive)"}]}]}
